Compound activity from PubChem.
Sfp PPTase inh: qHTS Assay for Inhibitors of Bacillus subtilis Sfp phosphopantetheinyl transferase (PPTase). Potency, µM, most hits filed as inhibitors. AID 1490, 2009. 4'-phosphopantetheinyl transferase ffp (Bacillus subtilis), Q9F4F7. hit rate 3.5% among 310,000. Biochemical Sfp PPTase activity, qHTS;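 also: the enzyme is Sfp with the accession as filed and its product quenches rhodamine fluorescence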
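After 15 min at room temperature with compound, 15 nM Sfp received 5 uM rhodamine-CoA plus 12.5 uM BHQ-2-ybbR (50 mM Hepes pH 7.6, 10 mM MgCl2). Rate came from the fluorescence difference over 30 min, ex 525/em 598 nm.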
JMJD2A Tudor inh: qHTS Assay for Inhibitors of JMJD2A-Tudor Domain | Lysine-specific demethylase 4A (Homo sapiens), O75164 | Potency, µM (top dose mostly 114 µM), most hits filed as inhibitors | hit rate 4.4% among 390,000 | AID 504339, 2011 | AlphaScreen JMJD2A-Tudor / H3K4me3 peptide binding; also: nearly all actives have a fitted effect of over 50% in size
BAZ2B inh: qHTS Assay for Inhibitors of BAZ2B; AID 504333, 2011; hit rate 4.4% among 360,000; AlphaScreen BAZ2B-H3K14Ac peptide displacement; Bromodomain adjacent to zinc finger domain protein 2B (Homo sapiens), Q9UIF8; Potency, µM (series often up to 114 µM), most hits filed as inhibitors; also: nearly all actives have a fitted effect of over 60% in size
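BAZ2B 50 nM plus b-H3(5-23)K14Ac 50 nM, PBS pH 7.4/0.01% Tween-20, 30 min RT; compound added (max 110 uM), 30 min RT; streptavidin donor/Ni-chelate acceptor beads 10 ug/mL final, 20 min dark; AlphaScreen read.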
HP1b chromo inh: HTS for Inhibitors of HP1-beta Chromodomain Interactions with Methylated Histone Tails; AID 540317, 2011; Potency, µM (doses to about 114 µM), most hits filed as inhibitors; Chromobox protein homolog 1 (Homo sapiens), P83916; AlphaScreen HP1-beta / biotin-H3K9me3 peptide binding; hit rate 0.56% among 390,000; also: nearly all actives have a fitted effect of over 70% in size
Target sequence (P83916 whole entry, looked up): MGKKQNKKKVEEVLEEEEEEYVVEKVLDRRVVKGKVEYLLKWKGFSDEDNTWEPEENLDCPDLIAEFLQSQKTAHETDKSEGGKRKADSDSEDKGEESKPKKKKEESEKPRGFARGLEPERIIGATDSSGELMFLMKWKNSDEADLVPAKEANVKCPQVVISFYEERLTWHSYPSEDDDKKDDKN
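AlphaScreen: HP1-beta (50 nM) preformed 30 min with biotin-H3(1-18)K9me3 peptide (50 nM) in PBS pH 7.4, 0.01% Tween-20. Compound added for 30 min at RT, then streptavidin donor/nickel chelate acceptor beads (10 ug/mL) for 30 min.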
G9a inh: qHTS Assay for Inhibitors of Histone Lysine Methyltransferase G9a; G9a H3K9 monomethylation, AlphaScreen, 2 h; Potency, µM (series often up to 102 µM), most hits filed as inhibitors; hit rate 8.8% among 350,000; AID 504332, 2011; also: nearly all actives have a fitted effect of over 75% in size
Target sequence (Q96KQ7 913-1193 limits assumed): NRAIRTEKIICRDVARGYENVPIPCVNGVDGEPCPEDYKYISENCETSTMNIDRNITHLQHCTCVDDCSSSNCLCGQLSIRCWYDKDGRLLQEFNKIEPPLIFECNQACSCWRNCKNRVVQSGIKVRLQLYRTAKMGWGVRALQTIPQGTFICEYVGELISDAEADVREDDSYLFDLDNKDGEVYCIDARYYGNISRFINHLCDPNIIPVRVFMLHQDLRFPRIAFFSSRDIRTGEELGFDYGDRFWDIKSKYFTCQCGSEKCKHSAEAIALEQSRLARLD
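G9a (20 nM) was preincubated 15 min with compound, then reacted 2 h at room temperature with 500 nM biotin-H3K9 peptide and 20 µM SAM. Monomethyl-H3K9 detected by AlphaScreen using anti-H3K9me1 antibody.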
12-LOX inh: Primary qHTS assay for inhibitors of human arachidonate 12S-lipoxygenase (ALOX12): Round 2. Potency, µM (highest dose often 108 µM), most hits filed as inhibitors. purified 12hLO, xylenol orange hydroperoxide absorbance. Polyunsaturated fatty acid lipoxygenase ALOX12 (Homo sapiens), P18054. hit rate 1.1% among 580,000
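Purified human 12hLO (150 nM final) in 25 mM Hepes, 0.01% Triton X-100, pH 7.0 was preincubated 15 min at room temperature with compound. Then 40 uM arachidonic acid was added, 30 min. Hydroperoxide was read by Fe-XO absorbance ratio 573/405 nm.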
Each line names hits and unclear results; the compound was inactive in the other large screens. Shown are actives, neighbours in structure and some others; about 8.7% of the full set was active somewhere. Calls follow the shape of the dose curve; as a rule, active = well fitted curve in the direction sought with a large enough effect; inconclusive = small, poorly fitted or top-dose-only effect, or another doubt; inactive = no such curve, though single readings can be large; an effect the other way counts as inactive or inconclusive.

CC(=O)c1cccc(OCC(O)CNCC2CCCCC2)c1 (stereo unspecified)	JMJD2A Tudor inh 8.9µM, BAZ2B inh 56µM, HP1b chromo inh 71µM, 12-LOX inh inconclusive
CCN(Cc1ccccc1)c1ccc(/C=C(\C#N)c2ccccn2)cc1	Sfp PPTase inh inconclusive, G9a inh 50.1µM, 12-LOX inh inconclusive
COc1ccc(-c2ccc3c(c2)C(=O)N2C[C@H](O)C[C@H]2C(=O)N3)cc1	none (no result: Sfp PPTase inh, JMJD2A Tudor inh, BAZ2B inh, HP1b chromo inh, G9a inh)
Nn1cnnc1N/N=C\c1ccc(-c2ccccc2[N+](=O)[O-])o1	Sfp PPTase inh 44.7µM, JMJD2A Tudor inh inconclusive, BAZ2B inh inconclusive, G9a inh 35.5µM, 12-LOX inh inconclusive
O=C(Nc1ccccc1F)c1ccc2c(Cl)c3c(nc2c1)CCCC3	none (no result: Sfp PPTase inh, JMJD2A Tudor inh, BAZ2B inh, HP1b chromo inh, G9a inh)
N#Cc1c(C(F)(F)F)cc(-c2ccco2)nc1SCc1ccncc1	G9a inh inconclusive
COC(=O)c1ccc(C)c(NC(=O)CCc2cc(OC)c(OC)c(OC)c2)c1	G9a inh 45µM
Nc1c(-c2nc3ccccc3[nH]2)c2ccccn2c1C(=O)c1ccc(Cl)cc1	none (no result: Sfp PPTase inh, JMJD2A Tudor inh, BAZ2B inh, HP1b chromo inh, G9a inh)
CCN(C(=O)CSc1nnc(Nc2ccccc2C)s1)C1CCS(=O)(=O)C1 (stereo unspecified)	G9a inh 50µM
CC1(c2ccccc2)N(Cc2ccc(O)cc2)C(=O)OC12CCN(Cc1c[nH]c3ccccc13)CC2 (stereo unspecified)	12-LOX inh 44.7µM (no result: Sfp PPTase inh, JMJD2A Tudor inh, BAZ2B inh, HP1b chromo inh, G9a inh)
COc1cc(O)c(C(CC(=O)N2CCOCC2)c2ccc(N(C)C)cc2)c(OC)c1 (stereo unspecified)	JMJD2A Tudor inh inconclusive, BAZ2B inh inconclusive, 12-LOX inh inconclusive
CC(C)N1C(=O)S/C(=C\c2ccc(-c3ccc(Cl)c(C(=O)O)c3)o2)C1=O	JMJD2A Tudor inh 79µM, G9a inh 40µM, 12-LOX inh inconclusive
COc1ccc(-n2c(-c3ccc(C)cc3)cc3c2CC(C)(C)CC3=O)cc1Cl	JMJD2A Tudor inh 31.6µM, BAZ2B inh 5.01µM, HP1b chromo inh inconclusive, G9a inh 10µM (no result: Sfp PPTase inh)
CC1CCN(S(=O)(=O)c2ccc3nc(N4CCN(c5ccccc5)CC4)ccc3c2)CC1	none
COc1ccc(Cl)cc1-c1ccc(C(=O)O)o1	Sfp PPTase inh 112µM, G9a inh inconclusive (no result: JMJD2A Tudor inh, BAZ2B inh, HP1b chromo inh, 12-LOX inh)
Cc1cc(OCCCn2ccnc2)cc(C)c1Cl	JMJD2A Tudor inh inconclusive, G9a inh inconclusive, 12-LOX inh inconclusive (no result: BAZ2B inh)
CC(C)(C)c1ccc(C(=O)NC(Nc2cccc(C(F)(F)F)c2)C(Cl)(Cl)Cl)cc1 (stereo unspecified)	none (no result: Sfp PPTase inh, JMJD2A Tudor inh, BAZ2B inh, HP1b chromo inh, G9a inh)
O[C@H]1COCCN(Cc2ccc(OC(F)(F)F)cc2)C1	none (no result: Sfp PPTase inh, JMJD2A Tudor inh, BAZ2B inh, HP1b chromo inh, G9a inh)
COc1cc(O)c(C(CCN2CCOCC2)c2ccc(N(C)C)cc2)c(OC)c1 (stereo unspecified)	JMJD2A Tudor inh 45µM, BAZ2B inh 35µM, HP1b chromo inh inconclusive, G9a inh inconclusive
Cc1ccc(C(=O)NNCC(=O)Nc2ccc(Cl)cc2F)cc1	12-LOX inh 16µM (no result: Sfp PPTase inh, BAZ2B inh, G9a inh)
Cc1cc(C)nc(SCCc2ccncc2)n1	JMJD2A Tudor inh 4.47µM, G9a inh 3.98µM
CN(C)C(=O)C1CN(C(=O)Nc2cccc(Cl)c2F)CC12CCOCC2 (stereo unspecified)	none (no result: Sfp PPTase inh, JMJD2A Tudor inh, BAZ2B inh, HP1b chromo inh, G9a inh)
Cc1cc2cc(CNC(=S)Nc3ccc(OC(F)(F)F)cc3)ccc2[nH]1	JMJD2A Tudor inh inconclusive, 12-LOX inh 32µM
CCN(CC)CCN(C(=O)c1ccc(C(=O)c2ccccc2)cc1)c1nc2ccc(OC)cc2s1	JMJD2A Tudor inh inconclusive, BAZ2B inh inconclusive, G9a inh 45µM
CN(C)c1ccc(C(=O)Nc2nc3c(s2)CCCC3)cc1	Sfp PPTase inh inconclusive, JMJD2A Tudor inh 79.4µM, BAZ2B inh inconclusive, HP1b chromo inh inconclusive, G9a inh 35.5µM, 12-LOX inh inconclusive
CC(=O)N1CCN(C(=O)c2cc(-c3ccc(F)cc3)nc3ccccc23)CC1	none (no result: Sfp PPTase inh, JMJD2A Tudor inh, BAZ2B inh, HP1b chromo inh, G9a inh)
CCC(CO)n1c(=S)[nH]c2cc(OC)c(OC)cc2c1=O (stereo unspecified)	JMJD2A Tudor inh 25µM, G9a inh 18µM
COC(C(=O)N/N=C(\C)CC(=O)Nc1ccc(Cl)cc1C)c1ccccc1 (stereo unspecified)	none
